Measured values from the supplement of paper PMC7156485.

Tested on: TDF
Test: cell number relative to DMSO (% of DMSO); higher = more cells (less growth inhibition / toxicity)
Conditions: concentration: 10 µM; 24 h
In short: (§1)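 Cells were seeded at 800 per well in 384-well plates with RPMI containing 10% FBS; both HCC1569 and TDF lines were used. Compounds were added at 10 µM for 24 h at 37 °C, in triplicate, before fixation in 3.7% formaldehyde and staining with a rabbit anti-H1.0 antibody, an AlexaFluor 647 secondary and DAPI. H1.0 nuclear intensity or cell number is reported as percent of the plate control using the median of replicates, and HCC1569 values were smoothed for positional effects.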
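For H1.0 immunofluorescence intensity relative to DMSO in this document: TDF is a line of transformed human dermal fibroblasts of mesenchymal origin.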
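For cell number relative to DMSO in this document: TDF denotes transformed human dermal fibroblasts of mesenchymal origin.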

SMILES	cell number
CC(C)Nc1cccnc1N1CCN(C(=O)c2cc3cc(NS(C)(=O)=O)ccc3[nH]2)CC1.CS(=O)(=O)O [Delavirdine mesylate]	102
CCCCCCCCCCCCC(=O)O [Tridecanoic acid]	92.9
O=C(OC1CC2CC3CC(C1)N2CC3=O)c1c[nH]c2ccccc12 (stereo unspecified) [Dolasetron]	84.3
CC(=O)Oc1ccccc1C(=O)Oc1ccc(CO[N+](=O)[O-])cc1 [4-[(nitrooxy)methyl]phenyl 2-(acetyloxy)benzoate]	66.5
Cn1c(=O)c(-c2c(Cl)cccc2Cl)cc2cnc(Nc3ccc(N4CCOCC4)cc3)nc21	21.9
c1ccc(-c2n[nH]c3c2oc2ccccc23)cc1	103
Br.COc1ccccc1N1CCN(CCCCN2C(=O)c3ccccc3C2=O)CC1 [NAN-190 hydrobromide]	102

Tested on: TDF
Test: H1.0 immunofluorescence intensity relative to DMSO (% of DMSO); higher = stronger H1.0 induction, active = 120 or more
Conditions: concentration: 10 µM; 24 h
In short: as §1

SMILES	H1.0 immunofluorescence intensity
COc1ccc(CC(=O)NC(N=C(NC#N)Nc2cccc3ncccc23)C(C)(C)C)cc1OC (stereo unspecified)	93.5 (inactive)
CN1CCCC1c1cccnc1.Cc1ccc(C(=O)OC(C(=O)O)C(OC(=O)c2ccc(C)cc2)C(=O)O)cc1 (stereo not drawn) [(+)-Nicotine (+)-di-p-toluoyl tartrate]	88.1 (inactive)
CC(C)NCC(O)c1cc(O)cc(O)c1.CC(C)NCC(O)c1cc(O)cc(O)c1.O=S(=O)(O)O (stereo unspecified) [Metaproterenol hemisulfate]	92.1 (inactive)
Cc1ccc(NC2=CC(=O)c3sc(C)nc3C2=O)cc1 [Cdk4 Inhibitor III]	132 (active)
CC1CC2C3CCC4=CC(=O)C=CC4(C)C3(F)C(O)CC2(C)C1(O)C(=O)CO (stereo unspecified) [Dexamethasone]	81.6 (inactive)
O=c1[nH]c2cc(Cl)ccc2c(O)c1-c1cccc(Oc2ccccc2)c1	91.7 (inactive)
NS(=O)(=O)c1cc2c(cc1Cl)NC(C1CC3C=CC1C3)NS2(=O)=O (stereo unspecified) [Cyclothiazide]	111 (inactive)
CC(C)Cc1ccc(C(C)C(=O)O)cc1 (racemic)	95.4 (inactive)
CN(C)CCCSc1ccccc1NC(=O)C=Cc1ccccc1 [Cinanserin]	102 (inactive)
CCCCCC(O)C=CC1C=CC(=O)C1CCCCCCC(=O)O (stereo unspecified) [Prostaglandin A1]	93.3 (inactive)
CCCCCCCCCCCCCCCCn1cc[n+](Cc2ccccc2)c1C.[I-]	103 (inactive)
O=C(Nc1cccc(C(=O)Nc2ccc(S(=O)(=O)[O-])c3cc(S(=O)(=O)[O-])cc(S(=O)(=O)[O-])c23)c1)Nc1cccc(C(=O)Nc2ccc(S(=O)(=O)[O-])c3cc(S(=O)(=O)[O-])cc(S(=O)(=O)[O-])c23)c1.[Na+].[Na+].[Na+].[Na+].[Na+].[Na+]	93.4 (inactive)
CCCCCC=CCC=CCC=CC=CC1CCCC(=O)O1 (racemic)	98.2 (inactive)
O=C(O)Cc1ccc(O)c(O)c1 [3,4-Dihydroxyphenylacetic acid]	95.9 (inactive)
C1COC(NC(C2CC2)C2CC2)=N1 [Rilmenidine hemifumarate]	89.5 (inactive)
O=C(O)CCCCCCCC(=O)O [Azelaic acid]	98.2 (inactive)
Cc1ccc(Cl)c(Nc2ccccc2C(=O)[O-])c1Cl.[Na+] [sodium 2-(2,6-dichloro-3-methylanilino)benzoate]	97.9 (inactive)
COc1c(N2CCNC(C)C2)c(F)cc2c(=O)c(C(=O)O)cn(C3CC3)c12 (stereo unspecified) [Gatifloxacin]	94.2 (inactive)
CC(C(O)c1ccc(O)cc1)N1CCC(Cc2ccccc2)CC1.CC(C(O)c1ccc(O)cc1)N1CCC(Cc2ccccc2)CC1.O=C(O)C(O)C(O)C(=O)O (stereo unspecified) [Ifenprodil tartrate]	100 (inactive)
O=C1CC(c2ccc(O)cc2)Oc2cc(OC3OC(CO)C(O)C(O)C3O)cc(O)c21 (stereo unspecified) [Narigenin-7-O-glucoside]	97.8 (inactive)

SMILES	H1.0 immunofluorescence intensity
COCCc1ccc(OCC(O)CNC(C)C)cc1.COCCc1ccc(OCC(O)CNC(C)C)cc1.O=C(O)C(O)C(O)C(=O)O (racemic)	95.6 (inactive)
COc1ccccc1N1CCN(CCCNc2cc(=O)n(C)c(=O)n2C)CC1.Cl [Urapidil hydrochloride]	92.7 (inactive)
CN(C)CCOC(c1ccccc1)c1ccccc1.Cl [Diphenhydramine.HCl]	100 (inactive)
COC1C=CC=C(C)C(=O)NC2=CC(=O)C=C(C2=O)C(OC)C(C)CC(OC)C(OC)C(C)C=C(C)C1OC(N)=O (stereo unspecified) [Herbimycin A, Streptomyces sp.]	88.3 (inactive)
Clc1ccc(CON=C(Cn2ccnc2)c2ccc(Cl)cc2Cl)c(Cl)c1 [Oxiconazole]	98.4 (inactive)
Cl.c1ccc(C2CN3CCSC3=N2)cc1 (stereo unspecified) [Tetramisole hydrochloride]	91.7 (inactive)
O=C(C=Cc1ccc(O)cc1)CC(=O)C=Cc1ccc(O)cc1 [Bis demethoxycurcumin]	96 (inactive)
[Cl-].[Li+] [Lithium Chloride]	92.2 (inactive)
CCCCCCCCCCCCCCCC(O)C(CO)NC(C)=O (stereo unspecified) [C2 Dihydroceramide]	99.1 (inactive)
CCN(CC)CCOC(=O)C1(C2CCCCC2)CCCCC1.Cl [Dicyclomine hydrochloride]	99.8 (inactive)
C[N+](C)(C)CCOC(N)=O [Carbamylcholine]	93.3 (inactive)
OC1c2ccccc2N=C2CCCN21 (stereo unspecified) [Peganole]	95.3 (inactive)
CC(C)Nc1cccnc1N1CCN(C(=O)c2cc3cc(NS(C)(=O)=O)ccc3[nH]2)CC1.CS(=O)(=O)O [Delavirdine mesylate]	99.1 (inactive)
CCCCCCCCCCCCC(=O)O [Tridecanoic acid]	107 (inactive)
O=C(OC1CC2CC3CC(C1)N2CC3=O)c1c[nH]c2ccccc12 (stereo unspecified) [Dolasetron]	102 (inactive)
CC(=O)Oc1ccccc1C(=O)Oc1ccc(CO[N+](=O)[O-])cc1 [4-[(nitrooxy)methyl]phenyl 2-(acetyloxy)benzoate]	110 (inactive)
Cn1c(=O)c(-c2c(Cl)cccc2Cl)cc2cnc(Nc3ccc(N4CCOCC4)cc3)nc21	154 (active)
c1ccc(-c2n[nH]c3c2oc2ccccc23)cc1	94.2 (inactive)
Br.COc1ccccc1N1CCN(CCCCN2C(=O)c3ccccc3C2=O)CC1 [NAN-190 hydrobromide]	90.9 (inactive)
